Experimental data reported in PubChem BioAssay.
“And” between values parts separate entries of the source, which are not always exact repeats. Equal values may be shown once. Records with an inconclusive call do not appear. The source made the active and inactive calls. Cut-off read from the data, not from the text of the source, unless noted: active = inhibition above about 80%; inactive = the rest.

What was measured:
[1] = sensitizers of A549 cells to miR-34 induction, primary screen, imaging, A549 dox-inducible miR-34, nuclei and caspase counts (AID 1347080;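 active = compounds whose cell count with miR-34 switched on is under 0.7 times the count with it off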); settings: A549 miR-34 inducible, Hoechst nuclei count, 48 h
[2] = viability rescue of complex I mutant cybrids, primary screen, cell-based, galactose medium, ATP luminescence (AID 1645843;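 active = z-score of at least 1.8 in each of two replicates, scored against plate mean and spread of sample wells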;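 note: positive z means more ATP and so rescue of galactose-driven cybrid death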); settings: complex I mutant cybrid cells, 72 h, stronger effect = higher value
[3] = LFS_MB_P medulloblastoma growth inhibition, cell-based, chromothripsis tumors, cisplatin or BGB combos (AID 1671449); settings: LFS_MB_P medulloblastoma cells;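 note: cells exposed for 96 hours; 0% = vehicle DMSO and 100% = killing by high DMSO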
[4] = HDN33 neuroblastoma growth inhibition, cell-based, chromothripsis tumors, cisplatin or BGB combos (AID 1671450); settings: HDN33 neuroblastoma cells, stronger effect = higher value;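 note: cells exposed to compound for four days; 0% = vehicle DMSO and 100% = cell killing by high DMSO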
[5] = ICB984 medulloblastoma cell growth inhibition, synergistic combos for chromothripsis tumors, cisplatin or BGB combos (AID 1671451; call rule not given here;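 note: cells exposed for 96 hours before readout; 0% = vehicle DMSO and 100% = killing by high DMSO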); settings: ICB984 medulloblastoma cells, drug combinations, stronger effect = higher value
[6] = LFS_MB_1R medulloblastoma cell growth inhibition, synergistic combos for chromothripsis tumors, cisplatin or BGB combos (AID 1671452); settings: LFS_MB_1R medulloblastoma cells, stronger effect = higher value;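 note: cells exposed for 96 hours before readout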
[7] = HTB85 osteosarcoma cell growth inhibition, synergistic combos for chromothripsis tumors, BGB or cisplatin IC20 combos (AID 1671453); settings: HTB85 osteosarcoma cells, drug combinations, stronger effect = higher value;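 note: cells exposed for 96 hours before readout; 0% = vehicle DMSO and 100% = high DMSO killing control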
[8] = CRL2098 osteosarcoma cell growth inhibition, synergistic combos for chromothripsis tumors, BGB or cisplatin IC20 combos (AID 1671454); settings: CRL2098 osteosarcoma cells, drug combinations, stronger effect = higher value;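 note: cells exposed for 96 h before readout; 0% = vehicle DMSO and 100% = killing by high DMSO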
[9] = HD-MB03 medulloblastoma cell growth inhibition, synergistic combos for chromothripsis tumors, BGB or cisplatin IC20 combos (AID 1671455; in the data active = inhibition above about 83%;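 note: 0% = vehicle DMSO and 100% = high DMSO as cytotoxic control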); settings: HD-MB03 medulloblastoma cells, stronger effect = higher value
[10] = UWB1.289 ovarian carcinoma cell growth inhibition, synergistic combos for chromothripsis tumors, BGB or cisplatin combos (AID 1671456); settings: UWB1.289 ovarian carcinoma cells, stronger effect = higher value;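 note: cells exposed to compound for four days; 0% = vehicle DMSO and 100% = killing by high DMSO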
[11] = LFS_MB_2R medulloblastoma cell growth inhibition, synergistic combos for chromothripsis tumors, cisplatin combos (AID 1671457); settings: LFS_MB_2R medulloblastoma cells, stronger effect = higher value;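 note: cells exposed to compound for four days before readout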
[12] = MDA-MB-436 breast carcinoma cell growth inhibition, synergistic combos for chromothripsis tumors, BGB or cisplatin combos (AID 1671458; call rule not given here;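 note: cells exposed for 96 hours; 0% = vehicle DMSO and 100% = killing by high DMSO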); settings: MDA-MB-436 breast carcinoma growth inhibition, drug combinations, stronger effect = higher value
[13] = UWB1.289_BRCA1 ovarian cancer growth, cell-based, BGB or cisplatin combinations (AID 1671459); settings: UWB1.289 BRCA1 ovarian carcinoma, drug combinations, stronger effect = higher value
[14] = human astrocyte viability loss, single and combined drugs, cytotoxicity control for chromothriptic childhood tumor combination screen, cell-based, BGB or cisplatin IC20 combos (AID 1671460); settings: Human astrocytes, drug combinations, stronger effect = higher value;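 note: cells exposed to compounds for 96 hours before viability readout; 0% = vehicle and 100% = killing control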
[15] = growth inhibition of BT084 medulloblastoma cells, cell-based, ICGC_MB145, cisplatin and BGB IC40 combos (AID 1671461); settings: drug combinations, stronger effect = higher value;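 note: cells exposed to drugs for 96 hours; 0% = vehicle DMSO and 100% = high DMSO full killing control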
[16] = growth inhibition of RCMB18 medulloblastoma cells, cell-based, cisplatin and BGB IC40 combos (AID 1671462); settings: stronger effect = higher value;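 note: cells exposed to compound for four days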
[17] = growth inhibition of CRL1545 osteosarcoma cells, cell-based, cisplatin and BGB IC20 combos (AID 1671464); settings: stronger effect = higher value;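 note: cells exposed to compound for 96 hours before readout; 0% = vehicle DMSO and 100% = high DMSO killing control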
[18] = circadian clock period modulators, cell-based, LOPAC library, luminescence reporter (AID 2774; call rule not given here;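 note: values are relative to mean of DMSO wells on each plate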); settings: circadian reporter cells, at 7 µM, actives lie on both sides
[19] = test system: Hepatitis C virus NS3 helicase; experiment: HCV NS3 helicase inhibitors, primary screen, biochemical, fluorescence polarization, LOPAC1280 library (AID 687035; in the data active = inhibition above about 37%); settings: Purified HCV NS3 helicase, Cy5-dT15 ssDNA binding fluorescence polarization; stronger effect = higher value; concentration not given here
[20] = Cy5 fluorescence quenching or enhancement artefacts, artefact control for HCV NS3 helicase inhibitor project, biochemical, LOPAC1280 (AID 687037; call rule not given here); settings: Cy5-DNA-NS3h complex fluorescence interference counterscreen
[21] = target: ATP-dependent translocase ABCB1 (Homo sapiens) (UniProt P08183); experiment: MDR1 (ABCB1) efflux transporter inhibition, cell-based (AID 377; in the data active = fluorescence slope change above about 50%); settings: MDR1-expressing cells, fluorescent substrate accumulation slope; stronger effect = higher value; concentration not given here
Sequence of ATP-dependent translocase ABCB1 (Homo sapiens) (P08183 whole entry, looked up): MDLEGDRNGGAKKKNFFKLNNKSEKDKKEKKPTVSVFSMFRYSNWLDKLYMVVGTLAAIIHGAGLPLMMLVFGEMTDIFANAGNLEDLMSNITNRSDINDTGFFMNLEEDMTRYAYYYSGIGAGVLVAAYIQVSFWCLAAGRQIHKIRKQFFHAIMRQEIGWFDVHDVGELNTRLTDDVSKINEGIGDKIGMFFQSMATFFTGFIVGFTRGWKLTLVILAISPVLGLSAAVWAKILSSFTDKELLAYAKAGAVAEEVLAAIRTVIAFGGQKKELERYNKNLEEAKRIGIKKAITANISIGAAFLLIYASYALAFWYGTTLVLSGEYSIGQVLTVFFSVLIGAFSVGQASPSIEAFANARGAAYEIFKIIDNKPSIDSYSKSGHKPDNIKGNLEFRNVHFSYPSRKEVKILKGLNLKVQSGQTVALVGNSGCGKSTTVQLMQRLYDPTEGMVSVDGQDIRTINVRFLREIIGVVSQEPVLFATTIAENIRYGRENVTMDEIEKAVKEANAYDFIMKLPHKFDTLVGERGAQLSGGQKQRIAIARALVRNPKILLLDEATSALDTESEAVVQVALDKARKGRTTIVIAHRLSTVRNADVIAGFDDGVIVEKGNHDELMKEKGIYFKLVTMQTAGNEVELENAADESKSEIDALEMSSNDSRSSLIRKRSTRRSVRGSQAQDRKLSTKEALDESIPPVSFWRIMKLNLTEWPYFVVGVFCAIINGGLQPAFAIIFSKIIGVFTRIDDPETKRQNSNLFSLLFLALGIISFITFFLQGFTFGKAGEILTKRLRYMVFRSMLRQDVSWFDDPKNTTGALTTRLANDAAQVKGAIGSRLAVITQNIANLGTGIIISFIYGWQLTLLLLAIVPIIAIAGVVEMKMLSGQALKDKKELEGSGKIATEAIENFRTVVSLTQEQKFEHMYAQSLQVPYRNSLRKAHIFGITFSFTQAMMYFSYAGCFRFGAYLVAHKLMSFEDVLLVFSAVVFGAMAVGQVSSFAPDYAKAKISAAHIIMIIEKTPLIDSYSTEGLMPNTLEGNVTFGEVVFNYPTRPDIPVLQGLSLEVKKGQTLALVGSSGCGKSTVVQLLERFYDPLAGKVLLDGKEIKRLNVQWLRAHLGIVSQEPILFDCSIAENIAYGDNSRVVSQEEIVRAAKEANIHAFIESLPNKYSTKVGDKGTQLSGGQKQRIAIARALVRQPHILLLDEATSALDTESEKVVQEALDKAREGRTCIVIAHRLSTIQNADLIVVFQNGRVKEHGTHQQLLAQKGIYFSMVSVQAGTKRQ

[22] = hESC survival regulators, cell-based (AID 493140; call rule not given here;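 note: cells exposed to compounds for four days before counting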); settings: human embryonic stem cell survival screen; stronger effect = higher value
[23] = liver-stage malaria parasite growth inhibition, primary screen, cell-based, HepG2, luciferase luminescence, HepG2 viability (AID 624349; in the data active = parasite load remaining mostly below about 12%, no sharp cut-off; inactive = mostly above about 10%;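 note: 100% = mean of DMSO negative control wells on the same plate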); settings: P. berghei liver stage in HepG2, luciferase luminescence, concentration not given here; parasite load remaining: stronger effect = lower value; viability: measured here: HepG2 viability without parasites
[24] = stronger effect = lower value, cell number ratio, induced over uninduced
[25] = measured here: relative caspase fold change +Dox/-Dox
[26] = measured here: total cells with miR-34 induction, stronger effect = lower value
[27] = measured here: total cells without miR-34 induction
[28] = measured here: combination with BGB IC40, at 0.05 µM
[29] = measured here: with BGB IC20 combination, at 0.5 µM
[30] = measured here: with cisplatin IC20 combination, at 0.5 µM
[31] = measured here: combination with cisplatin, at 0.5 µM
[32] = measured here: combination with cisplatin, at 5 µM

In the case of `COc1c(N2CC3CCCNC3C2)c(F)cc2c(=O)c(C(=O)O)cn(C3CC3)c12` (configuration not stated), the fold change [1, 24] is reported as 0.906 (inactive), the fold change [1, 25] is reported as 1.2 and the cell count [1, 26] is reported as 9060. For the same compound, the cell count [1, 27] was 10000, the z-score [2] was 0.965 (inactive) and the inhibition ([3]; at 0.5 µM, stronger effect = higher value) was 79.9% (inactive) and -20.5% (inactive). The inhibition ([3]; measured here: combination with BGB IC20, at 0.005 µM) was -24.3% and -13.6%, the inhibition ([3]; measured here: combination with BGB IC40, at 0.005 µM) was -13.7% and -15.3% and the inhibition [3, 28] was -23.7% and -12.1%. For the same compound, the inhibition ([3]; measured here: combination with cisplatin, at 0.5 µM, stronger effect = higher value) was 118% and -28.2%, the inhibition ([3]; measured here: combination with cisplatin, at 5 µM, stronger effect = higher value) was -54.4% and -21.2% and the inhibition ([4]; BGB combo, at 5 µM) was 16.5% and -16.1%. For the same compound, the inhibition ([4]; at 0.5 µM) was -17.5% (inactive) and 7.5% (inactive), the inhibition ([4]; cisplatin combo, at 5 µM) was -9.22% and 17.7% and the inhibition [4, 29] was -4.15% and 11.4%. The inhibition [4, 30] was -25.5% and 15.3%, the inhibition ([4]; single agent, at 5 µM) was 17.2% and 9.26% and the inhibition ([5]; BGB IC20 combo, at 0.005 µM) was -0.325% and -11.1%. For the same compound, the inhibition ([5]; BGB IC40 combo, at 0.005 µM) was -5.95% and -17.1%, the inhibition ([5]; BGB IC40 combo, at 0.05 µM) was -19.5% and -21.1% and the inhibition ([5]; at 0.5 µM) was -10.7% (inactive) and -20.7% (inactive). For the same compound, the inhibition ([5]; cisplatin combo, at 0.05 µM) was -23.8% and -21.1%, the inhibition ([5]; cisplatin combo, at 0.5 µM) was -1.29% and -29.2% and the inhibition ([5]; cisplatin combo, at 5 µM) was -29.8% and -8.73%. For the same compound, the inhibition ([5]; measured here: 5 uM single agent, at 5 µM) was -4.57% and 0.836%, the inhibition ([6]; at 0.5 µM) was -18.3% (inactive) and -14.3% (inactive) and the inhibition [6, 28] was -0.314% and -2.89%. The inhibition [6, 31] was -10.2% and 25.8%, the inhibition [6, 32] was -57.1% and -57% and the inhibition ([7]; at 0.5 µM) was -1.92% (inactive) and -17.4% (inactive). For the same compound, the inhibition ([7]; measured here: with BGB IC20, at 0.5 µM) was 0.476% and -45.2%, the inhibition ([7]; measured here: with BGB IC20, at 5 µM) was -14.2% and 1.64% and the inhibition ([7]; measured here: with cisplatin IC20, at 0.5 µM) was -4.9% and -17.9%. The inhibition ([7]; measured here: with cisplatin IC20, at 5 µM) was -35.3% and -0.109%, the inhibition ([7]; single agent, at 5 µM) was 12% and -3.92% and the inhibition ([8]; at 0.5 µM) was -38.5% (inactive) and -21% (inactive). For the same compound, the inhibition ([8]; measured here: combination with BGB at IC20, at 0.5 µM) was -15.6% and -12.1%, the inhibition ([8]; measured here: combination with cisplatin at IC20, at 0.5 µM) was -75% and -24% and the inhibition ([9]; at 0.5 µM) was -1.44% (inactive) and -1.69% (inactive). For the same compound, the inhibition ([9]; measured here: combo with BGB at IC20, at 0.5 µM) was -9.81% and -2.86%, the inhibition ([9]; measured here: combo with cisplatin at IC20, at 0.5 µM) was 5.04% and -2.25% and the inhibition ([10]; at 0.5 µM) was 0.61% (inactive) and 5% (inactive). The inhibition ([10]; measured here: inhibition with BGB combination, at 0.05 µM) was -8.87% and -16%, the inhibition ([10]; measured here: inhibition with cisplatin combination, at 0.05 µM) was -17.8% and -13.4% and the inhibition ([11]; at 0.5 µM) was -15.9% (inactive) and -16.5% (inactive). For the same compound, the inhibition [11, 31] was -17.1% and -8.11%, the inhibition [11, 32] was -13.1% and -7.1% and the inhibition ([12]; at 0.5 µM) was -3.8% (inactive) and -6.04% (inactive). For the same compound, the inhibition ([12]; measured here: BGB combination, at 0.5 µM) was -11.6% and -4.26%, the inhibition ([12]; measured here: BGB combination, at 5 µM) was -20.6% and -9.9% and the inhibition ([12]; measured here: cisplatin combination, at 0.5 µM) was -1.34% and -15%. For the same compound, the inhibition ([12]; measured here: cisplatin combination, at 5 µM) was -28.3% and -11.1%, the inhibition ([13]; BGB combination, concentration series, at 5 µM) was 5.74% and 12.9% and the inhibition ([13]; at 0.5 µM) was -0.42% (inactive) and 3.8% (inactive). For the same compound, the inhibition ([13]; cisplatin combination, concentration series, at 5 µM) was 1.62% and 11.9%, the inhibition ([14]; at 0.5 µM) was 9.7% (inactive) and 6.47% (inactive) and the inhibition ([14]; measured here: combo with BGB IC20, at 0.5 µM) was 1.83% and 2.24%. For the same compound, the inhibition ([14]; measured here: combo with cisplatin IC20, at 0.5 µM) was 4.24% and 3.81%, the inhibition ([15]; at 0.5 µM) was -19% (inactive) and -8.29% (inactive) and the inhibition ([15]; cisplatin combination, at 0.5 µM) was -46.7% and 7.45%. For the same compound, the inhibition ([15]; cisplatin combination, at 5 µM) was -18.8% and -23%, the inhibition ([15]; measured here: BGB IC40 combination 0.05 uM, at 0.05 µM) was -35.2% and -12.7% and the inhibition ([15]; single agent, at 5 µM) was -4.05% and -7.99%. For the same compound, the inhibition ([16]; at 0.5 µM) was -5.76% (inactive) and -15.1% (inactive), the inhibition ([16]; cisplatin combo, at 5 µM) was -131% and -3.44% and the inhibition ([16]; measured here: BGB IC40 combination, at 0.05 µM) was 9.3% and -24.7%. For the same compound, the inhibition [16, 31] was -0.114% and -16.6%, the inhibition ([16]; single agent, at 5 µM) was -15% and -12.8% and the inhibition ([17]; at 0.5 µM) was 10.4% (inactive) and -25.5% (inactive). The inhibition [17, 29] was 13% and -1.64%, the inhibition [17, 30] was 7.59% and -37.4% and the inhibition ([17]; single agent, at 0.05 µM) was -39.6% and 17%. For the same compound, the inhibition ([17]; single agent, at 5 µM) was -7.8% and 21.6%.
In the case of `N#C/C(=C\c1ccc(O)c(O)c1)C(=O)c1ccc(O)c(O)c1`, the period change [18] is reported as -0.055 h (inactive), the inhibition [19] is reported as 100% (active) and the fluorescence ratio (interference) [20] is reported as 1 (inactive). The fold change [1, 24] was 0.979 (inactive), the fold change [1, 25] was 1.26 and the cell count [1, 26] was 9140. For the same compound, the cell count [1, 27] was 9340 and the z-score [2] was -0.355 (inactive).
For `CCSC(N)=Nc1ccc(C(F)(F)F)cc1`, the period change [18] was 0.125 h (inactive), the fold change [1, 24] was 1.02 (inactive) and the fold change [1, 25] was 0.833. The cell count [1, 26] was 5930 and the cell count [1, 27] was 5830.
For `Cn1c(-c2ccc3c(c2)OCO3)cc(=O)c2ccccc21`, the fluorescence slope change [21] was 6.8% (inactive), the survival [22] was 4.17 (inactive) and the parasite load remaining [23] was 95.4% (inactive). For the same compound, the viability [23] was 95.4%, the fold change [1, 24] was 0.89 (inactive) and the fold change [1, 25] was 1.11. For the same compound, the cell count [1, 26] was 8470 and the cell count [1, 27] was 9520.
With `Nc1ccn([C@@H]2O[C@H](CO)[C@@H](O)[C@@H]2O)c(=O)n1` the period change [18] was -0.07 h (inactive), the inhibition [19] was -4% (inactive) and the fluorescence ratio (interference) [20] was 0.9 (inactive). For the same compound, the fold change [1, 24] was 0.984 (inactive), the fold change [1, 25] was 1.55 and the cell count [1, 26] was 1860. For the same compound, the cell count [1, 27] was 1890 and the z-score [2] was -0.93 (inactive).
